Screening results deposited in PubChem BioAssay by National Center for Advancing Translational Sciences (NCATS).
An excerpt weighted towards active compounds, which were near 2.4% of everything screened.
D2 PAM-1: Beta-Arrestin HTS for Positive Allosteric Modulators of the Human D2 Dopamine Receptor: Potentiators. D(2) dopamine receptor (Homo sapiens), P14416. DiscoveRx D2 beta-arrestin cells, luminescence, 90 min; 100% = 57 uM dopamine signal. potentiation, % (concentration not given with the values). 360,000 compounds, 0.23% hits; in the data active means potentiation above about 50%; inconclusive means mostly about 30% to 49%
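D2 cells co-treated with compound plus 50 nM dopamine (EC20) for 90 min at 37 deg C to detect potentiation. Beta-arrestin recruitment was read as enzyme-fragment luminescence after 1 h at ambient temperature. Full response was set by 57 uM dopamine.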
D2 ag-1: Beta-Arrestin HTS for Positive Allosteric Modulators of the Human D2 Dopamine Receptor: Agonists | activation, % (concentration not given with the values) | 360,000 compounds, 0.084% hits | DiscoveRx PathHunter D2 beta-arrestin, luminescence, 90 min; 100% = 57 uM dopamine signal | D(2) dopamine receptor (Homo sapiens), P14416; in the data active means activation above about 40%; inconclusive means between about 15% and that limit
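Agonist mode: compounds alone added to overnight-plated D2 PathHunter cells for 90 min at 37 C, with 57 uM final dopamine (EC100) defining full response. Beta-arrestin recruitment detected by chemiluminescent reagent, read after 1 h at ambient temperature.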
D2 ag-2: HTS Assay for Allosteric Agonists of the Human D2 Dopamine Receptor: Primary Screen for Agonists | D(2) dopamine receptor (Homo sapiens), P14416 | 340,000 compounds, 0.53% hits | AID 485358, 2010 | HEK293 T-REx D2 cells, calcium flux agonist mode | activation, % at 2 µM;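 active means activation over 3 SD above normal in the single-dose calcium agonist read, cut at about 30% in these data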; further: 0% is about no effect
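Tetracycline-induced HEK293 T-REx cells with force-coupled D2 receptor, plated overnight at 30 C, loaded with no-wash calcium dye. After a 10 s baseline, compound was pin-added and calcium flux read kinetically for 180 s; calcium rises flagged agonists.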
D2 PAM-2: HTS Assay for Positive Allosteric Modulators of the Human D2 Dopamine Receptor: Primary Screen for Potentiators. HEK293 T-REx D2, calcium flux, EC20 dopamine potentiation. potentiation, % at 10 µM. 340,000 compounds, 0.34% hits. AID 485347, 2010;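 active means potentiation over 3 SD above the plate norm, cut at about 30% in these data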; further: 0% is about no effect
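Cells plated with tetracycline inducer and held overnight at 30 C; calcium dye loaded 30–90 min at room temperature; baseline taken, compound added and read 180 s; EC20 dopamine then added and read 180 s.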
D2 antagonist: HTS Assay for Allosteric Antagonists of the Human D2 Dopamine Receptor: Primary Screen for Antagonists; inhibition, % at 10 µM; HEK293 TREx D2 cells, calcium flux, dopamine EC80; 340,000 compounds, 2% hits; in the data active means inhibition above about 30%; inactive means below that, where a call was filed; further: 0% is about no effect
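Overnight-induced (tetracycline, 30 C) HEK293 T-REx cells carrying force-coupled D2 receive a no-wash calcium dye, then compound, then EC80 dopamine at 180 s; signals are read kinetically throughout.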
D3 ag: qHTS of D3 Dopamine Receptor Agonist: D3 Dopamine Receptor B-arrestin Agonist Confirmatory Assay; shares compounds with D2 ag-2; DiscoveRx D3 beta-arrestin cells, luminescence, 90 min; Potency, µM (highest dose often 76.9 µM), for inactives: at the top dose activation, most hits filed as activators; 2,300 compounds, 4% hits;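 further: potency means the concentration at half of the fitted maximal effect; 100% = dopamine control response; nearly all actives have a fitted effect of over 70% in size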
Target sequence (P35462 whole entry, looked up): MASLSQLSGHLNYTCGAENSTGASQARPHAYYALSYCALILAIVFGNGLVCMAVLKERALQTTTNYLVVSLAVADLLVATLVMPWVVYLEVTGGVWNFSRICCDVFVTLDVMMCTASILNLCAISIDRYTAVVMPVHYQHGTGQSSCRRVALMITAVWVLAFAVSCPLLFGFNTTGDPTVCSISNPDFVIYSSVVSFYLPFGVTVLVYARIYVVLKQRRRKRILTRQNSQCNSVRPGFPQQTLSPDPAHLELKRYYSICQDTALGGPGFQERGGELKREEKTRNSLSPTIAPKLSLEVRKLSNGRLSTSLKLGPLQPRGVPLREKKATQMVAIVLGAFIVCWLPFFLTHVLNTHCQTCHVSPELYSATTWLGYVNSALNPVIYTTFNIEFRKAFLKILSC
D2 ag-3: qHTS of D3 Dopamine Receptor Agonist: D2 Dopamine Receptor B-arrestin Agonist Counterscreen; shares compounds with D2 ag-2; DiscoveRx PathHunter D2 beta-arrestin, luminescence, 90 min; response scale: percent relative to full dopamine signal; Potency, µM (top dose mostly 76.9 µM), without a hit: at the highest dose activation, actives largely listed as activators; 2,300 compounds, 5.9% hits; AID 720507, 2013; further: potency means the concentration at half of the fitted maximal effect; % of control where 0% means no effect; nearly all actives have a fitted effect of over 70% in size
Active calls of the source: *; ? = inconclusive; · = not tested or not shown; ! = repeats disagree. Unless noted, the call rests on the fitted dose curve; in most records, active means well fitted activation curve with a large enough effect; inconclusive means small, poorly fitted or top-dose-only effect; inactive means flat fitted curve, though single readings scatter.

SMILES | D2 PAM-1 | D2 ag-1 | D2 ag-2 | D2 PAM-2 | D2 antagonist | D3 ag | D2 ag-3
Oc1cc2c(cc1CN1CCN(c3ccccc3F)CC1)OCO2 | -10 | 14 | 66* | -29 | 76* | -3% | 27%
COC(=O)C1=C(c2ccc(F)cc2OCc2ccccc2)C[C@@H]2CC[C@H]1N2C(=O)NCc1ccccc1Cl | -21 | 1 | 0 | 17 | -22 | -1% | -2%
CC[C@@H](CO)NC(=O)[C@@H]1C=C2c3cccc4c3c(cn4C)C[C@H]2N(C)C1 | -21 | 14 | 54*! | -18 | 47* | ? | 27%
O=C(Nc1ccc(OC(F)(F)F)cc1)c1cccn(Cc2ccccc2Cl)c1=O | · | · | 4 | -1 | · | · | ·
O=c1c2ccccc2nc(/C=C/c2cccc3ccccc23)n1-c1ccccc1Cl | · | · | · | -3 | · | · | ·
CCc1ccc(OCC(=O)N2CCN(CCc3ccccn3)CC2)cc1 | · | · | 1 | -23 | · | · | ·
O=C1CN=C(c2ccccc2)c2cc(Cl)ccc2N1Cc1ccc(Cl)cc1 | · | · | 1 | 5 | · | · | ·
COc1ccccc1N1CCN(Cc2cccc(OC)c2O)CC1 | -6 | 9 | 74* | -28 | 81* | -6% | 19%
CC(C)C[C@H]1C(=O)N2CCC[C@H]2[C@]2(O)O[C@](NC(=O)[C@@H]3C=C4c5cccc6[nH]cc(c56)C[C@H]4N(C)C3)(C(C)C)C(=O)N12 | ? | 106* | 76* | -20 | 72* | ? | 1µM*
O=[N+]([O-])c1cccc2c([N+](=O)[O-])cccc12 | 2 | 2 | -1 | -4 | 5 | 3% | 1%
O=C(C[N+]12CCC(CC1)C(CO)C2)c1ccc([N+](=O)[O-])cc1 (configuration not stated) | 2 | -3 | 1 | 1 | 8 | · | ·
CC(C)c1ccc(OCC(=O)N2CCN(CCc3ccccn3)CC2)cc1 | · | · | 0 | · | · | · | ·
CC(=NCCN1CCOCC1)c1c(O)n(Cc2ccccc2)c(=O)[nH]c1=O | -6 | 1 | 0 | 0 | -7 | · | ·
CSCCC(c1nnnn1Cc1ccccc1)N1CCC(n2c(=O)[nH]c3ccccc32)CC1 (configuration not stated) | ? | -1 | · | · | · | · | ·
COc1ccccc1CN1CCCC(C(=O)c2ccccc2OC)C1 (configuration not stated) | -25 | 2 | 0 | -16 | -7 | · | ·
Cc1ccccc1-n1nc(C)c2c1NC(=O)CSC2c1ccccc1C(F)(F)F (configuration not stated) | · | · | -1 | -1 | · | · | ·
CCCN1CC[C@@H]2c3cc(O)ccc3CC[C@@H]21 | -5 | 7 | 66* | -11 | 73* | ? | ?
Cc1cccc(CN2C(=O)CN=C(c3ccccc3)c3cc(Cl)ccc32)c1 | · | · | 1 | -2 | · | · | ·
CSc1ccc(C(=O)C2CCCN(C)C2)cc1 (configuration not stated) | -12 | 1 | 0 | -11 | 1 | · | ·
COc1cc(/C=C/[N+](=O)[O-])ccc1O | 0 | -1 | 2 | 5 | -18 | · | ·
Cc1ccc(C)c(CN2C(=O)c3ccccc3Sc3ccc(C(=O)N4CCC5(CC4)OCCO5)cc32)c1 | · | · | 1 | 6 | · | · | ·
CCC12CN3CC(CC)(CN(C1)C3c1c(C)[nH]c(=O)[nH]c1=O)C2=O (configuration not stated) | · | · | 0 | 5 | · | · | ·
CC(=O)c1cccc(OCC(O)CN2CC=C(c3ccccc3)CC2)c1 (configuration not stated) | 51* | 42* | 79* | -29 | 80* | ? | ?
O=C(CN1CC=C(c2ccccc2)CC1)NC(=O)NCc1ccco1 | -9 | 6 | 54* | -17 | 40* | 13% | 14%
Cc1ccc(NC(=O)CN2C(=O)CN=C(c3ccccc3)c3ccccc32)cc1 | · | · | 1 | -3 | · | · | ·
SMILES | D2 PAM-1 | D2 ag-1 | D2 ag-2 | D2 PAM-2 | D2 antagonist | D3 ag | D2 ag-3
CCC(=NCc1ccco1)c1c(O)n(-c2ccccc2C)c(=O)[nH]c1=O | -5 | -1 | 0 | -9 | -9 | -11% | -6%
CC(C)(C)c1ccc(OCC(=O)Nc2ccc(Cl)cc2C(=O)c2ccccc2)cc1 | · | · | 0 | 2 | · | · | ·
Cc1cccc(Cn2cccc(C(=O)Nc3nc4ccccc4s3)c2=O)c1 | · | · | 1 | -2 | · | · | ·
OC(CN1CC=C(c2ccccc2)CC1)c1ccccc1 (configuration not stated) | -11 | 3 | 77* | -31 | 75* | ? | ?
O=C(Nc1ccccc1C(F)(F)F)c1cccn(Cc2ccccc2)c1=O | · | · | 1 | 6 | · | · | ·
CCC(CO)NC(=O)C1C=C2c3cccc4[nH]cc(c34)CC2N(C)C1 (configuration not stated) | ? | 114* | 84* | -19 | 81* | 2.8µM* | 7.1µM*
COC(=O)C1=C(c2c(C)noc2C)C[C@@H]2CC[C@H]1N2C(=O)NC(C)C | -3 | -1 | 0 | -1 | 42* | -7% | -1%
OC(COCc1ccc(Cl)cc1)CN1CC=C(c2ccccc2)CC1 (configuration not stated) | 71*! | 83* | 0 | 17 | 85* | 50µM* | 45µM*
CC1=C[C@@H]2c3cccc4[nH]cc(c34)C[C@H]2N(C)C1 | 92* | 77* | · | -32 | · | 0.089µM* | 2.8µM*
CCOc1ccc(N2C(=O)NC(=O)/C(=C\c3ccc(N4CCOCC4)cc3C)C2=O)cc1 | 10 | 2 | 55* | -17 | 6 | 1% | 1%
COc1ccc(CC2c3cc(OC)c(OC)cc3CCN2C)cc1OC (configuration not stated) | -6 | 6 | · | · | · | · | ·
NNC(N)=O | -4 | -5 | 0 | 2 | 31* | -20% | -3%
COc1ccccc1N1CCN(Cc2ccc(Br)s2)CC1 | -4 | 1 | 61* | -23 | 85* | -8% | 8%
CC(=O)O[C@H]1[C@H]2O[C@]23[C@@H]2CC[C@]4(O)C[C@@H](O)CC[C@]4(C)C2CC[C@]3(C)[C@H]1c1ccc(=O)oc1 (some centres not stated) | 5 | 0 | 1 | -6 | -7 | -4% | -4%
